{"source": "PubChem BioAssay (Tox21)", "note": "Records with an inconclusive call do not appear. Unmarked numbers belong to inactive results. Active and inactive are the calls of the source. The call rests on the fitted dose curve; in most records, active means well fitted inhibition curve with a large enough effect in the signal ratio in the repeat runs (not every such curve was filed as active); inconclusive means weak or mixed curves, or effect the other way; inactive means no such curve, though single readings can be large or run the other way; the % refers to the signal ratio. On the % scale 0 is the no-effect control and ±100 the full control effect; potency means the concentration at half of the fitted maximal effect.", "data": [{"molecular_target": "Bile acid receptor (Homo sapiens) (UniProt Q96RI1)", "sequence (Q96RI1 whole entry, looked up)": "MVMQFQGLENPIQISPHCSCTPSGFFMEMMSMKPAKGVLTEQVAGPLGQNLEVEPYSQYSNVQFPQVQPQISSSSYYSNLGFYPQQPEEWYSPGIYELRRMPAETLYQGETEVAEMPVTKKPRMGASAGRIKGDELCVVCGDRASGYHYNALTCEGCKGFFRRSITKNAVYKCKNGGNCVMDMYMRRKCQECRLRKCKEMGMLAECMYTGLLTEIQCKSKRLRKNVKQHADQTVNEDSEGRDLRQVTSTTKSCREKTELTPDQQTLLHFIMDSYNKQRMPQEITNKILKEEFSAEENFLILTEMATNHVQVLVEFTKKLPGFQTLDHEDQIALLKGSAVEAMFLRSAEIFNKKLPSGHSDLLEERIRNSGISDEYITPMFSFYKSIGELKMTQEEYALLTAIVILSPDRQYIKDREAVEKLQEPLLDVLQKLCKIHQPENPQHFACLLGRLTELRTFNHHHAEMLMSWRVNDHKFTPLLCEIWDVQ", "assay": "qHTS assay to identify small molecule antagonists of the farnesoid-X-receptor (FXR) signaling pathway (AID 743217)", "details": "HEK293T FXR-UAS-bla, beta-lactamase ratio, CDCA-stimulated, 16 h; series mostly up to 62.6 µM; activity change, negative = inhibition: at the top concentration", "text": "U.S. Tox21 Program National Center for Advancing Translational Sciences [NCATS] NIH Chemical Genomics Center [NCGC] U.S. Environmental Protection Agency [EPA] National Institutes of Environmental Health Sciences [NIEHS] National Toxicology Program [NTP] U.S. Food and Drug Administration [FDA] Tox21 Assay Overview: The farnesoid-X-receptor (FXR), a nuclear hormone receptor, is highly expressed in liver, intestine, kidney and adrenal cortex. Natural ligands of FXR are the bile acids (Cholic acid, Chenodeoxy cholic acid etc). FXR is an important regulator of diverse metabolic pathways, including the bile acid homeostasis, lipid and glucose metabolisms. FXR regulates the expression of target genes by binding either as a monomer or as a heterodimer with the retinoid X receptor (RXR). Numerous studies have reported that FXR exerts protective function during cholestasis, diabetes, liver regeneration, and cancer. To identify compounds that inhibit FXR signaling, GeneBLAzer FXR-UAS-bla HEK 293T cell line (Invitrogen, Carlsbad, CA) containing a beta-lactamase reporter gene under the control of a UAS response element was used to screen the Tox21 10K compound library.\nTox21 Assay Protocol Summary: FXR-bla cells were dispensed at 5000 cells/5uL/well in 1536-well black wall/clear bottom plates using a Multidrop Combi (Thermo Fisher Scientific, Waltham, MA) dispenser. After the assay plates were incubated at 37C and 5% CO2 for 5 h, 23 nL of compounds dissolved in DMSO, positive controls or DMSO only was transferred to the assay plate by a Pintool station (Kalypsys, San Diego, CA), followed by addition of 1 uL Chenodeoxycholic acid (50 uM, final concentration in the wells). The assay plates were incubated at 37C for 16 h. After 1 uL of LiveBLAzerTM B/G FRET substrate was added using a Bioraptr Flying Reagent Dispenser (FRD) workstation (Beckman Coulter, Indianapolis, IN), the plates were incubated at room temperature for 2 h, and fluorescence intensity was measured by an Envision plate reader (PerkinElmer, Shelton, CT).", "values": [{"smiles": "CC1(C)C(=O)N(Br)C(=O)N1Br", "activity change, negative = inhibition": "0.354%"}, {"smiles": "C[C@@H]1CC[C@H]2C(C)(C)[C@H]3C[C@@]12CC[C@@]3(C)O", "activity change, negative = inhibition": "-15.7%"}, {"smiles": "CCN(CC)c1ccc(N)cc1", "activity change, negative = inhibition": "-13.6% [at 81.1 µM]"}, {"smiles": "Clc1ccc(C(Cn2ccnc2)OCc2c(Cl)cccc2Cl)c(Cl)c1", "note": "(stereo not given)", "Potency": "21.1 µM (active)"}, {"smiles": "CCOC(=O)[C@@](C)(N)Cc1ccc(O)c(O)c1", "activity change, negative = inhibition": "8.88%"}, {"smiles": "C[Si](C)(C)Cl", "activity change, negative = inhibition": "0.794%"}, {"smiles": "O=C(O)CCCCCCC(=O)O", "activity change, negative = inhibition": "2.41% [at 81.1 µM]"}, {"smiles": "COc1cc(C(C)C)c2c(c1)S(=O)(=O)N(COc1cc(=O)n3cccc(OCCN4CCCCC4)c3n1)C2=O", "activity change, negative = inhibition": "3.55% [at 29.1 µM]"}, {"smiles": "COc1cccc(CCc2ccccc2OCC(CN(C)C)OC(=O)CCC(=O)O)c1", "note": "(stereo not given)", "activity change, negative = inhibition": "-16.7%"}, {"smiles": "NCCCCCCNCCCCCCN", "activity change, negative = inhibition": "3.62%"}, {"smiles": "SCCCCCCCCS", "activity change, negative = inhibition": "-2.02%"}, {"smiles": "O=C(O)Cc1ccc(OCCNC[C@H](O)c2ccccc2)cc1", "activity change, negative = inhibition": "-0.675%"}, {"smiles": "C(=C/c1ccccc1)/c1ccccc1", "activity change, negative = inhibition": "-1.16% [at 81.1 µM]"}, {"smiles": "CCCCCCCC/C=C/CCCOC(C)=O", "activity change, negative = inhibition": "5.41%"}, {"smiles": "[O]=[Zr]", "activity change, negative = inhibition": "-2.6%"}, {"smiles": "CC(CN(C)C)CN1c2ccccc2CCc2ccccc21", "note": "(stereo not given)", "activity change, negative = inhibition": "-13.8%"}, {"smiles": "O=C1C=CC(=O)N1c1ccccc1", "Potency": "54.9 µM (active)"}, {"smiles": "CCCCCCCC/C=C\\CCCCCCCC(=O)OCCOC(=O)CCCCCCC/C=C\\CCCCCCCC", "activity change, negative = inhibition": "-9.79% [at 81.1 µM]"}, {"smiles": "CCCCOc1ccc(C(=O)CCN2CCCCC2)cc1", "activity change, negative = inhibition": "-4.83%"}, {"smiles": "COC(=O)[C@]1(C)CCC[C@@]2(C)[C@H]1CC=C1C=C(C(C)C)CC[C@@H]12", "activity change, negative = inhibition": "-14.3%"}, {"smiles": "CCc1cccc(C)c1", "activity change, negative = inhibition": "-4.4% [at 81.1 µM]"}, {"smiles": "C=CC(=O)OCCC#N", "activity change, negative = inhibition": "-17.5% [at 81.1 µM]"}, {"smiles": "CC1CCCCN1CCCOC(=O)c1ccc(OC2CCCCC2)cc1", "note": "(stereo not given)", "activity change, negative = inhibition": "8.49%"}, {"smiles": "Cc1c(C(=O)O)cccc1[N+](=O)[O-]", "activity change, negative = inhibition": "10.1% [at 81.1 µM]"}, {"smiles": "CCCCCCCCCC(=O)N(C)C", "activity change, negative = inhibition": "-8.06% [at 81.1 µM]"}, {"smiles": "CCCCCCCCCCCC(=O)N(CC)CC", "activity change, negative = inhibition": "-6.78%"}, {"smiles": "C=CC(C)(CCC=C(C)C)OC(=O)/C=C/c1ccccc1", "note": "(stereo not given)", "activity change, negative = inhibition": "1.24%"}, {"smiles": "COC(=O)CC(C)CCC=C(C)C", "note": "(stereo not given)", "activity change, negative = inhibition": "0.23%"}, {"smiles": "c1cc(OCC2CO2)cc(OCC2CO2)c1", "note": "(stereo not given)", "activity change, negative = inhibition": "-27.1%"}, {"smiles": "O=C1c2c(O)ccc(O)c2C(=O)c2c(NCCNCCO)ccc(NCCNCCO)c21", "Potency": "26.6 µM (active)"}, {"smiles": "CC(C)N=C(N)/N=C(\\N)Nc1ccc(Cl)cc1", "activity change, negative = inhibition": "-3.56%"}, {"smiles": "CCCCCCCCCCCCOC(=O)c1cc(O)c(O)c(O)c1", "Potency": "54.9 µM (active)"}, {"smiles": "Cc1c(C)n(Cc2ccccc2)c2ccc(C(=O)OCCN(C)C)cc12", "activity change, negative = inhibition": "-9.88%"}, {"smiles": "Cc1occc1SSc1ccoc1C", "activity change, negative = inhibition": "-3.39%"}, {"smiles": "C/C=C/C(=O)Oc1c(CCCCCC(C)C)cc([N+](=O)[O-])cc1[N+](=O)[O-]", "Potency": "24.5 µM (active)"}, {"smiles": "C1CC(COCC2CO2)CCC1COCC1CO1", "note": "(stereo not given)", "activity change, negative = inhibition": "6.67%"}, {"smiles": "CCOC(=O)COc1ccc(C)cc1", "activity change, negative = inhibition": "1.36%"}, {"smiles": "Nc1cc(Cl)c([N+](=O)[O-])cc1O", "activity change, negative = inhibition": "2.97%"}, {"smiles": "N[C@@H](CSSC[C@H](N)C(=O)O)C(=O)O", "activity change, negative = inhibition": "8.01% [at 0.55 µM]"}, {"smiles": "C=C[C@](C)(O)CC[C@@H]1[C@@]2(C)CCCC(C)(C)[C@@H]2CC[C@@]1(C)O", "Potency": "49 µM (active)"}]}]}
